High-throughput results from PubChem.
Hits are enriched below; roughly 7.8% of the tested compounds scored in any of these assays.
HCMV inh: inhibitors of human cytomegalovirus; activity change, negative = inhibition, % at 57.5 µM; 410,000 tested, 4.5% active; HFF cells, HCMV-luciferase reporter, 72 h; active compounds read low; in the data active = activity change below about -60%; inconclusive = no clear call, values can overlap the other calls; inactive = above about -39%
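Two-dose cell screen: HFF monolayers treated with compounds and infected with luciferase-expressing HCMV at 1 PFU/cell, 72 h at 37C, then lysed for luciferase measurement.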
Marburg entry inh: Marburg virus entry inhibition. Marburg virus pseudotyped entry inhibition, cell reporter. Potency, µM (top dose mostly 37.8 µM), usual class: inhibitors. 300,000 tested, 1.8% active. AID 540276; calls by dose curve; tested in HEK293 cells
Vaccinia Venus: vaccinia inhibition (Venus reporter) | Vaccinia virus Venus reporter expression, fluorescence | Potency, µM (highest dose often 36.5 µM), hits mostly inhibitors | 330,000 tested, 0.46% active | AID 720580; calls by dose curve; tested in A549 cells; also: nearly all actives have a fitted effect of over 30% in size
Vaccinia mCherry: vaccinia inhibition (mCherry reporter); Vaccinia virus mCherry reporter infection, fluorescence; Potency, µM (doses to about 36.5 µM), usual class: inhibitors; 310,000 tested, 0.63% active; calls by dose curve; tested in A549 cells; also: nearly all actives have a fitted effect of over 35% in size
LASV entry inh: inhibitors of Lassa virus binding or cell entry; Lassa virus pseudotype entry inhibition, cell reporter; Potency, µM (series often up to 37.9 µM), usual class: inhibitors; 300,000 tested, 1.2% active; AID 540256; calls by dose curve; tested in HEK293 cells; also: nearly all actives have a fitted effect of over 50% in size
HCV inhibitor: HCV inhibition; Huh7.5.1 HCVcc-Cre infection, luciferase reporter, 44 h; Potency, µM (titrated, usually from 41.8 µM), hits mostly inhibitors; 340,000 tested, 3.4% active; active = well fitted inhibition curve with a large enough effect; inconclusive = small, poorly fitted or top-dose-only effect, or another doubt; inactive = no such curve, though single readings can be large or run the other way
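Infectious HCV cell culture screen: compound-treated cells (1,000/well, pre-plated 4 h) are infected with HCVcc-Cre at roughly 0.5 moi and grown 44 h. Infection is quantified by luciferase signal after 15 min substrate incubation at room temperature.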
Of the large screens only hits and unclear results are named; the others gave an inactive call; ! = a repeat was not active.

O=S(=O)(NCc1cccnc1)c1ccc2ccccc2c1	HCMV inh -63.3
CCOC(=O)[C@H]1[C@H]2COc3ccc(OC)cc3[C@@H]2N2C(=O)c3ccccc3NC(=O)[C@@]12C	HCMV inh -80, HCV inhibitor inconclusive (no result: Marburg entry inh, LASV entry inh)
Nc1ccc(N2CCCCC2)c2nonc12	HCMV inh -67 (no result: Marburg entry inh, LASV entry inh)
O=C(CSc1ccccc1Cl)N1CCC(c2nc3ccccc3s2)CC1	Vaccinia Venus inconclusive, HCV inhibitor inconclusive (no result: Vaccinia mCherry)
CCOC(=O)c1cc(-c2ccccc2)sc1NC(=O)C(C)OC(=O)c1cccc(S(=O)(=O)N(C)C)c1 (stereo not given)	HCV inhibitor inconclusive
CCOC(=O)[C@H]1[C@H]2COc3ccc(Cl)cc3[C@@H]2N2C(=O)c3ccccc3NC(=O)[C@@]12C	HCMV inh -70 (no result: Marburg entry inh, LASV entry inh)
Oc1cccc(Nc2cc3[nH]c(-c4ccccc4)cc3cn2)c1	HCMV inh -86.6 (no result: Marburg entry inh, Vaccinia Venus, Vaccinia mCherry, LASV entry inh, HCV inhibitor)
COC(=O)c1c(C(=O)OC)n(CCCN)c2ccc(C)cc12	Marburg entry inh 8.2µM, LASV entry inh inconclusive, HCV inhibitor inconclusive
O=[N+]([O-])c1ccc(N2CCCCCC2)c2nonc12	LASV entry inh inconclusive
CCc1ccc(CNC(=O)Cn2nc(-c3ccc(Cl)cc3)ccc2=O)cc1	none (no result: Marburg entry inh, HCV inhibitor)
Cc1cc(N2CCCCC2)n2nc(C)c(-c3ccccc3)c2n1	LASV entry inh inconclusive, HCV inhibitor 1.58µM (no result: Vaccinia mCherry)
COc1ccc(C(=O)/C=C/Nc2ccccn2)c(OC)c1	Marburg entry inh inconclusive, LASV entry inh inconclusive
Cc1ccc(Oc2ccccc2NC(=O)CSCC(=O)Nc2cc(C)on2)cc1	HCMV inh -75, Marburg entry inh 13µM, LASV entry inh inconclusive, HCV inhibitor inconclusive
COc1ccc(N2CC(NC(=O)c3ccc(OC(C)C)cc3)CC2=O)cc1 (stereo not given)	none (no result: Marburg entry inh, HCV inhibitor)
Cc1noc(/C=C/c2ccccc2F)c1S(=O)(=O)N1CCC(C(=O)N2CCOc3ccccc32)CC1	none (no result: Marburg entry inh, HCV inhibitor)
O=C(CSc1c2c(nc3cc(Cl)ccc13)CCCC2)N1CCN(c2ccccc2F)CC1	none (no result: HCV inhibitor)
CCC(C(=O)Nc1nc(C)c(C(=O)OC)s1)c1ccccc1 (stereo not given)	none
C=C(C)COc1ccc(-c2ncncc2-c2ccccc2)c(O)c1	none
C=CCN(c1ccccc1)S(=O)(=O)c1cccc(C(=O)Nc2cc(C)ccn2)c1	HCMV inh inconclusive, Marburg entry inh 8.9µM, LASV entry inh 18µM, HCV inhibitor inconclusive
COCCCN(C(C)=O)c1nc(-c2ccc(OC)cc2)cs1	Marburg entry inh inconclusive, LASV entry inh 10.3µM, HCV inhibitor inconclusive (no result: Vaccinia Venus, Vaccinia mCherry)
C=C1C(=O)c2sccc2C(c2ccc(OC)c(OC)c2)C1COC(C)=O (stereo not given)	HCMV inh -102, Marburg entry inh 0.89µM, Vaccinia Venus 7.1µM, Vaccinia mCherry 5µM, LASV entry inh 7.9µM, HCV inhibitor 1.4µM
O=C(N/N=C/c1ccc(Br)s1)c1ccncc1	Marburg entry inh inconclusive, LASV entry inh inconclusive
CC1(CCc2ccc3c(c2)OCO3)NC(=O)c2ccccc2N1 (stereo not given)	none (no result: Vaccinia Venus, Vaccinia mCherry)
COc1cc(NC(=O)c2nn(-c3ccc(F)cc3)c(=O)n(C)c2=O)cc(OC)c1OC	none (no result: Marburg entry inh, HCV inhibitor)
Cc1ccc2c(c1)c(=O)c1ccccc1n2CCCC(=O)Nc1ccc(Cl)c(Cl)c1	none (no result: Marburg entry inh, HCV inhibitor)
O=C(Nc1ccc2oc(Cc3ccc(Cl)cc3)nc2c1)c1cccnc1	HCMV inh inconclusive, Marburg entry inh inconclusive, Vaccinia Venus inconclusive, LASV entry inh inconclusive, HCV inhibitor inconclusive
COc1cc(/C=N/NC(=O)CCN2CCN(C(c3ccccc3)c3ccccc3)CC2)ccc1O	Marburg entry inh inconclusive, HCV inhibitor 4.5µM
Cc1cc(C(=O)COC(=O)C2=COCCO2)c(C)n1-c1ccccc1	HCMV inh inconclusive, Marburg entry inh 5.6µM, LASV entry inh 2.2µM, HCV inhibitor inconclusive
Cc1ccccc1OCC(=O)Nc1ccc(-c2nc3cc(Cl)cc(Cl)c3o2)cc1	none (no result: Marburg entry inh, HCV inhibitor)
CC(=O)Nc1sc2c(c1CN1CCCC1)CCCC2	Marburg entry inh inconclusive, HCV inhibitor inconclusive
Cc1oc(-c2ccccc2NC(=O)c2cccnc2)nc1CNC(=O)C1CCCCCN1C (stereo not given)	none (no result: HCMV inh, Marburg entry inh, LASV entry inh, HCV inhibitor)
COc1ccc(C2=C[C@H](c3cccc(OC)c3)n3nnnc3N2)cc1	none (no result: HCMV inh, Vaccinia Venus, Vaccinia mCherry, LASV entry inh, HCV inhibitor)
